Screening results: PubChem, National Center for Advancing Translational Sciences (NCATS)
Sfp inh – blocks B. subtilis Sfp PPTase activity; Q9F4F7; Biochemical Sfp PPTase activity, qHTS; Potency, µM, without a hit: largest response in the series, negative = inhibition, most hits filed as inhibitors; actives 3.5% (n = 310,000); AID 1490;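 further: the enzyme is Sfp with the accession as filed and its product quenches rhodamine fluorescence; potency means the concentration at half of the fitted maximal effect; 0% = enzyme reaction without inhibitor and -100% = no enzyme wells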
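Step 1, compound plus 15 nM Sfp-PPTase, 15 min, room temperature. Step 2, add rhodamine-CoA (5 uM) and BHQ-2-YbbR (12.5 uM). Step 3, read 525/598 nm fluorescence at 0 and 30 min.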
Tau FP inhib – tau fibrillization inhibition (FP). K18 P301L tau heparin fibrillization, Alexa594 FP, 6 h. Potency, µM (doses to about 57.7 µM), for the others: at the top dose activity, negative = inhibition, actives largely listed as inhibitors. actives 0.39% (n = 280,000); further: potency means the concentration at half of the fitted maximal effect; nearly all actives have a fitted effect of over 55% in size
Target sequence (P10636 561-689 P618L limits assumed): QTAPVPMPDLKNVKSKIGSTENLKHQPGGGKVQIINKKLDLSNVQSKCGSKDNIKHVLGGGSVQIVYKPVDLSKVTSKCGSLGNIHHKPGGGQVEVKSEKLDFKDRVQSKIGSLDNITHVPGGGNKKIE
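Heparin (20 uM) drove fibril formation of recombinant tau K18 P301L, 15 uM unlabeled with 0.24 uM Alexa 594 label, for 6 hr at 37 C in 100 mM sodium acetate pH 7. Fluorescence polarization (555/632 nm) read 1 hr after 30 uM ThT.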
Tau ThT inhib – inhibitors of human tau fibril formation, thioflavin T binding; P10636; recombinant tau K18 P301L, heparin-induced fibrillization, ThT fluorescence; Potency, µM (titrated, usually from 57.4 µM), for inactives: top-dose activity, negative = inhibition, most hits filed as inhibitors; actives 2.1% (n = 270,000); further: potency means the concentration at half of the fitted maximal effect; nearly all actives have a fitted effect of over 55% in size
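Heparin-induced fibrillization of the P301L-mutant K18 repeat-domain fragment of human tau was followed by ThT binding in quantitative high-throughput format.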
FBPA coupling cs – inhibits coupling enzyme system, counter-screen for aldolase hits; coupling enzyme system counterscreen, AmpLite Red fluorescence; activity change, negative = inhibition, % at 58.2 µM, hits read low; actives 0.67% (n = 290,000); in the data active means activity change below about -30%
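Counterscreen lacking aldolase: glyceraldehyde-3-phosphate coupling-enzyme reagent preincubated 10 min at RT with compound (at 57.5 uM final), then substrate/coupling system with AmpLite Red added; fluorescence read at 525/598 nm after 20 min RT.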
G9a inh – G9a (human) methyltransferase inhibition; Q96KQ7; G9a H3K9 monomethylation, AlphaScreen, 2 h; Potency, µM (highest dose often 102 µM), for inactives: at the highest dose activity, negative = inhibition, actives largely listed as inhibitors; actives 8.8% (n = 350,000); further: potency means the concentration at half of the fitted maximal effect; nearly all actives have a fitted effect of over 75% in size
Target sequence (Q96KQ7 913-1193 limits assumed): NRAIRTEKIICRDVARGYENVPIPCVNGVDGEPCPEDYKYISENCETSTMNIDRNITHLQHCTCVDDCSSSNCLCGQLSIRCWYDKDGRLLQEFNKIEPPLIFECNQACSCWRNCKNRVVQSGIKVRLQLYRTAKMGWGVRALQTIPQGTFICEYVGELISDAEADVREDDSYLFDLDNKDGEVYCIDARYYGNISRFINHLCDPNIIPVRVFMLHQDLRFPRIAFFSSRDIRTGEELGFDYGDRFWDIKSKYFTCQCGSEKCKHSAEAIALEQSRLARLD
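G9a (20 nM) preincubated 15 min RT with compounds, then 500 nM biotinylated H3K9 peptide and 20 uM SAM added; 2 h RT reaction. Monomethyl-H3K9 product detected by AlphaScreen with anti-H3K9me1 antibody, streptavidin donor and anti-rabbit IgG acceptor beads.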
Tau fluor counter – counter-screen for tau fibril formation inhibitors. tau K18 P301L (four-repeat tau fragment) Alexa594 fluorescence, heparin fibrillization. Potency, µM (highest dose often 57.7 µM), without a hit: top-dose activity change, negative = decrease. actives 0.93% (n = 280,000). AID 1463; further: potency means the concentration at half of the fitted maximal effect; nearly all actives have a fitted effect of over 55% in size
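Human K18 P301L tau (15 uM unlabeled plus 0.24 uM Alexa 594-labeled, final) in 100 mM sodium acetate pH 7 was mixed with compound and 20 uM heparin and incubated 6 hr at 37 C.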
* = called active by the depositor; ? = inconclusive; nt = not tested or not shown; [ ] = another dose, or the depositor's remark. In the library only some 11% were active in any assay of this set; here they are far more common. Unless noted, the call rests on the fitted dose curve; in most records, active means well fitted curve in the direction sought with a large enough effect; inconclusive means small, poorly fitted or top-dose-only effect, or another doubt; inactive means no such curve, though single readings can be large; an effect the other way counts as inactive or inconclusive. Unless noted, on the % scale 0 is the no-effect control and ±100 the full control effect.

SMILES | Sfp inh | Tau FP inhib | Tau ThT inhib | FBPA coupling cs | G9a inh | Tau fluor counter
O=C(CSc1nc2c([nH]c3ccccc32)c(=O)n1-c1ccc(Cl)cc1)N1CCCCCC1 | nt | -3% | 4% | nt | 2%[59 µM] | -6%
CCC/C=C1\CCCOC(C(=O)NCc2ccc(C)o2)(C(F)(F)F)C1 (centres undefined) | 50µM* | nt | nt | -1 | nt | nt
CCNc1nc(NCC)n2c(SCC(=O)Nc3ccc(CC)cc3)nnc2n1 | nt | nt | nt | nt | 2.5µM* | nt
CCOC(=O)c1cnc2ccc(OCC)cc2c1NCc1ccccc1OC | 56µM* | -6% | ? | -10 | 27%[59 µM] | -11%
O=C(/C=C/c1ccccc1)Nc1sc2c(c1C(=O)O)CCC2 | 11% | -2% | 10µM* | -13 | 50µM* | ?
Cc1c(C(=O)NC2CCCC2)oc2ccccc12 | nt | nt | nt | nt | 29%[59 µM] | nt
CCOC(=O)c1c(NC(=S)Nc2ccc(Cl)cc2)sc(C)c1C | -8% | -8% | -7% | 2 | ? | -15%
Cc1ccc(Nc2nnc(SCC(=O)N(C)C3CCS(=O)(=O)C3)s2)cc1 (centres undefined) | 14% | 9% | -2% | -8 | ? | -4%
CCN(CC)c1nc2ccccc2nc1C(=O)Nc1ccc(C(C)=O)cc1 | nt | 0% | ? | nt | 4%[59 µM] | -19%
O=C(CCC(=O)N1CCN(Cc2ccccc2)CC1)Nc1nnc(C2CCCCC2)s1 | 6% | nt | nt | nt | 3%[0.0925 µM] | nt
O=c1cc(-c2ccccc2)[nH]c2[nH]n(-c3ccccc3)c(=O)c12 | 3% | ? | 20µM* | 6 | 45µM* | -22%
CCOC(=O)c1ccc(NC(=O)Cn2cc(C(=O)c3cccs3)c3ccccc32)cc1 | nt | 16µM* | -11% | nt | ? | ?
O=C(NC(=S)Nc1cc(-c2nc3ccccc3[nH]2)ccc1Cl)c1ccc2c(c1)OCO2 | ? | ? | ? | 0 | 45µM* | ?
COc1cc(/C=C/C(=O)c2ccc3c(c2)OCCO3)cc(OC)c1OC | -11% | nt | nt | 2 | nt | nt
CC(=Nc1ccccc1O)c1sc2ccccc2c1O | -6% | 18% | 5µM* | -7 | ? | 28µM*[quencher]
CC(C)C(=O)N1CCN(c2ccc([N+](=O)[O-])cc2Cl)CC1 | -20% | -2% | -13% | 6 | 10%[59 µM] | 9%
COc1cc(CC(NC(C)=O)C(=O)NC2CCN(S(=O)(=O)c3ccc(NC(C)=O)cc3)CC2)cc(OC)c1 (centres undefined) | 19% | nt | nt | 0 | 42% | nt
CN1CCN(C(=O)c2cn(C)c3ccc(S(=O)(=O)N(C)C4CCCCC4)cc3c2=O)CC1 | 14% | -9% | -16% | 3 | 56µM* | -15%
CC(Oc1ccc(Cl)cc1Cl)C(=O)Nc1ccc(O)cc1 (centres undefined) | ? | -7% | -3% | 1 | 25µM* | -27%
Cc1ccccc1N(C)S(=O)(=O)c1nnc(NC(=O)C(C)C)s1 | nt | 1% | -17% | nt | ? | -11%
Cc1cc(C)n2nc(N)c(N=Nc3cccc(Cl)c3)c2n1 | 0% | 2% | ? | 1 | -8%[59 µM] | -7%
COc1ccc(/C=C2\CCC/C(=C\C=N\N(C)C)C2=O)cc1 | -27% | 0% | 2.5µM* | 2 | ? | -29%
COc1ccccc1-c1nc(C#N)c(N2CCN(c3ccccc3)CC2)o1 | 11% | 8% | ? | -4 | ? | -29%
COc1cccc(-n2ccn(CC(=O)Nc3ccccc3F)c(=O)c2=O)c1 | nt | -3% | -14% | nt | -22%[59 µM] | -9%
Cc1ccc(S(=O)(=O)Oc2ccc(/C=C3\C(=N)N4N=C(S(C)(=O)=O)SC4=NC3=O)cc2)cc1 | -19% | nt | nt | nt | 13µM* | nt
C=C(C)C(=O)/C=C/CCC/C=C/C(=O)OCC | -4% | -14% | -17% | 0 | nt | -11%
C/C(=N\Nc1ccc(C)c(Cl)c1)c1cccnc1 | -5% | nt | nt | -15 | 11µM* | nt
O=C(O)COc1c(-c2ccc(Cl)cc2)oc2ccccc2c1=O | 12% | -8% | -9% | 7 | ? | -4%
